Results: PubChem BioAssay (NCATS)
Where “and” joins values, the source holds several entries; their conditions need not be identical. Identical values can stand only once. Unmarked numbers belong to inactive results. Results filed as inconclusive are left out. Where a call stands in place of a potency, no number is given. Calls of active or inactive are those of the source. Unless noted, the call rests on the fitted dose curve; in most records, active means well fitted curve in the direction sought with a large enough effect; inconclusive means small, poorly fitted or top-dose-only effect, or another doubt; inactive means no such curve, though single readings can be large; an effect the other way counts as inactive or inconclusive.

What was measured:
[1] = qHTS for Inhibitors of the Functional Ribonucleoprotein Complex (vRNP) of Lassa (LASV) Arenavirus: LASV Primary Screen - GLuc reporter signal (AID 1347082; calls by dose curve; tested in HEK293 reporter line; further: series mostly up to about 57 µM; nearly all actives have a fitted effect of over 60% in size)
[2] = qHTS for Inhibitors of the Functional Ribonucleoprotein Complex (vRNP) of Lassa (LASV) Arenavirus: Viability assay - alamar blue signal for LASV Primary Screen (AID 1347083; calls by dose curve; tested in HEK293 reporter line; further: nearly all actives have a fitted effect of over 80% in size; further: potency means the concentration at half of the fitted maximal effect)
[3] = qHTS for Inhibitors of the Functional Ribonucleoprotein Complex (vRNP) of Lymphocytic Choriomeningitis Arenaviruses (LCMV): Viability assay - alamar blue signal for LCMV Primary Screen (AID 1347085; calls by dose curve; tested in HEK293 reporter line; further: nearly all actives have a fitted effect of over 80% in size; further: potency means the concentration at half of the fitted maximal effect)
[4] = target: Nucleoprotein (Lymphocytic choriomeningitis virus (strain Armstrong)) (UniProt P09992); assay: qHTS for Inhibitors of the Functional Ribonucleoprotein Complex (vRNP) of Lymphocytic Choriomeningitis Arenaviruses (LCMV): LCMV Primary Screen - GLuc reporter signal (AID 1347086; calls by dose curve; further: series mostly up to about 57 µM; nearly all actives have a fitted effect of over 70% in size)
[5] = target: Tyrosine-protein phosphatase non-receptor type substrate 1 (Homo sapiens) + Leukocyte surface antigen CD47 (Homo sapiens) (UniProt P78324+Q08722); assay: CD47-SIRPalpha protein protein interaction - Alpha assay qHTS validation (AID 1347059);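 further: bead proximity luminescence from CD47 binding SIRPalpha after compound preincubation with SIRPalpha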
Outline: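 Binding is measured by AlphaScreen proximity: Ni-NTA acceptor beads capture His-CD47, streptavidin donor beads capture biotin-SIRPalpha. Each of three additions (SIRPalpha with compound, CD47, beads) incubates 30 min at room temperature protected from light.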

[6] = target: Parathyroid hormone/parathyroid hormone-related peptide receptor (Homo sapiens) (UniProt Q03431); assay: qHTS for PTHR1 Agonists: Optimization Screen against the NCGC LOPAC library (AID 1347079);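 further: GloSensor cAMP luminescence in HEK-293 GP2 cells expressing human PTHR1 with IBMX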
Outline: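 Agonist readout: GloSensor cAMP luminescence, read after 15 min at room temperature. HEK-293-derived GP2 line carries PTHR1; compounds tested as a titration for 1 hr at 37C in presence of IBMX. M-PTH (1-15) served as control.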

[7] = qHTS of pediatric cancer cell lines to identify multiple opportunities for drug repurposing: Primary screen for TC32 cells (AID 1347089); further: nearly all actives have a fitted effect of over 60% in size
Outline: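 Luminescent ATP read-out (CellTiter-Glo) of metabolically active TC32 cells after 48 h exposure. Concentration-response curves came from 11-point (MIPE, 0.78 nM–46 µM) or 8-point (NPC, 0.59 nM–46 µM) primary titrations; follow-up used 11 points.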

[8] = qHTS of pediatric cancer cell lines to identify multiple opportunities for drug repurposing: Primary screen for DAOY cells (AID 1347090); further: series mostly up to about 46 µM; nearly all actives have a fitted effect of over 55% in size
Outline: (§1)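 Cell viability, CellTiter-Glo luminescence; 500-1,000 cells/well, 8- or 11-point titration, 48 h compound exposure at 37 degrees C, 5% CO2. Controls: DMSO neutral, bortezomib 2.3 µM final as positive.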

[9] = qHTS of pediatric cancer cell lines to identify multiple opportunities for drug repurposing: Primary screen for A673 cells (AID 1347092); further: nearly all actives have a fitted effect of over 45% in size
Outline: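 Cell viability of A673 measured by CellTiter-Glo ATP luminescence after 48 hours compound exposure. Dilution series spanned 0.78 nM to 46 µM (MIPE, 11-point) or 0.59 nM to 46 µM (NPC, 8-point); bortezomib 2.3 uM positive control.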

[10] = qHTS of pediatric cancer cell lines to identify multiple opportunities for drug repurposing: Primary screen for SK-N-MC cells (AID 1347093); further: potency means the concentration at half of the fitted maximal effect
Outline: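 Metabolically active cells were quantified by ATP-dependent luminescence (CellTiter-Glo, 15 min at room temperature) following 48 h treatment. Cells had been plated at 500-1,000 per well and settled for 5 h beforehand.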

[11] = qHTS of pediatric cancer cell lines to identify multiple opportunities for drug repurposing: Primary screen for BT-37 cells (AID 1347094); further: series mostly up to about 57 µM
Outline: (§2)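 Primary screen of approved and investigational compounds on cells in growth media at 37 degrees C, 5% CO2. MIPE set at 11-point and NPC set at 8-point dilutions; viability scored by ATP-based luminescence at 48 hours.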

[12] = qHTS of pediatric cancer cell lines to identify multiple opportunities for drug repurposing: Primary screen for NB-EBc1 cells (AID 1347095); further: potency means the concentration at half of the fitted maximal effect
Outline: as §2

[13] = qHTS of pediatric cancer cell lines to identify multiple opportunities for drug repurposing: Primary screen for U-2 OS cells (AID 1347096); further: nearly all actives have a fitted effect of over 50% in size
Outline: (§3)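 Cells (500-1,000/well) rested 5 h, then received compounds for 48 h; metabolically active cells were measured by CellTiter-Glo luminescence. Final concentrations spanned up to 46 µM (MIPE, 11-point) or 0.59 nM-46 µM (NPC, 8-point) in primary screens, 11-point in follow-ups.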

[14] = qHTS of pediatric cancer cell lines to identify multiple opportunities for drug repurposing: Primary screen for Saos-2 cells (AID 1347097); further: nearly all actives have a fitted effect of over 40% in size
Outline: as §2

[15] = qHTS of pediatric cancer cell lines to identify multiple opportunities for drug repurposing: Primary screen for SK-N-SH cells (AID 1347098); further: nearly all actives have a fitted effect of over 65% in size
Outline: as §3

[16] = qHTS of pediatric cancer cell lines to identify multiple opportunities for drug repurposing: Primary screen for NB1643 cells (AID 1347099); further: nearly all actives have a fitted effect of over 50% in size
Outline: as §2

[17] = qHTS of pediatric cancer cell lines to identify multiple opportunities for drug repurposing: Primary screen for LAN-5 cells (AID 1347100); further: potency means the concentration at half of the fitted maximal effect
Outline: as §3

[18] = qHTS of pediatric cancer cell lines to identify multiple opportunities for drug repurposing: Primary screen for BT-12 cells (AID 1347101); further: nearly all actives have a fitted effect of over 25% in size
Outline: as §3

[19] = qHTS of pediatric cancer cell lines to identify multiple opportunities for drug repurposing: Primary screen for Rh18 cells (AID 1347102); further: nearly all actives have a fitted effect of over 65% in size
Outline: as §3

[20] = qHTS of pediatric cancer cell lines to identify multiple opportunities for drug repurposing: Primary screen for SJ-GBM2 cells (AID 1347091)
Outline: as §1

Parathyroid hormone/parathyroid hormone-related peptide receptor (Homo sapiens), sequence (Q03431 whole entry, looked up): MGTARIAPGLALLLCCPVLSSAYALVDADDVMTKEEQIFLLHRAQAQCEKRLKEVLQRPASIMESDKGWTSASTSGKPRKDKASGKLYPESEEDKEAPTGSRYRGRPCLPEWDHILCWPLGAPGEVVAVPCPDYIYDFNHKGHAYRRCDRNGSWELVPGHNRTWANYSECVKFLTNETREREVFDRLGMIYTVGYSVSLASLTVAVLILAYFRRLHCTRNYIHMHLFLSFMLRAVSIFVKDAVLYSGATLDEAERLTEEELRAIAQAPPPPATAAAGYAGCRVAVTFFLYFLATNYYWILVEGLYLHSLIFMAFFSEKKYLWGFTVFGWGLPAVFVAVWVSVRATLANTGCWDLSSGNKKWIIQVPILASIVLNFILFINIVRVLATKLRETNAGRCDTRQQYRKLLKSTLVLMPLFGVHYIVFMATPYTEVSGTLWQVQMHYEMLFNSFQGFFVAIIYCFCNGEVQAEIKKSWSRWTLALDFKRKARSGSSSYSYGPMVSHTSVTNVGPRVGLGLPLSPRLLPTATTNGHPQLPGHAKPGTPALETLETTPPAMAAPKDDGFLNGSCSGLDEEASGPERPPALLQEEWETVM
Tyrosine-protein phosphatase non-receptor type substrate 1 (Homo sapiens) + Leukocyte surface antigen CD47 (Homo sapiens), sequence (P78324 whole entry, looked up): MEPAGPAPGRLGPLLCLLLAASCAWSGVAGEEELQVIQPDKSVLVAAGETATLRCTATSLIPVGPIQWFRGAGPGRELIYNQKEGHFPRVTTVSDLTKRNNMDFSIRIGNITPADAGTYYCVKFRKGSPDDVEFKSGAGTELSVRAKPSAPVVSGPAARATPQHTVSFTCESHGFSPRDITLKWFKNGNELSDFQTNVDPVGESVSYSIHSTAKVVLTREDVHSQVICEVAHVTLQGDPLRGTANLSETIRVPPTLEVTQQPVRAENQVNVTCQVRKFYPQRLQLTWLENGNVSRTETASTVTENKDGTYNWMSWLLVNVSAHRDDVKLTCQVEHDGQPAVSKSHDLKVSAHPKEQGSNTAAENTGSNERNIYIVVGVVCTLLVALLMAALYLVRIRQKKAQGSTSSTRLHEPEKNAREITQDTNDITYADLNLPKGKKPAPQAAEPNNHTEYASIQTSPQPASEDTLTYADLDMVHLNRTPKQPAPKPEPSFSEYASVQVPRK
Tyrosine-protein phosphatase non-receptor type substrate 1 (Homo sapiens) + Leukocyte surface antigen CD47 (Homo sapiens), sequence (Q08722 whole entry, looked up): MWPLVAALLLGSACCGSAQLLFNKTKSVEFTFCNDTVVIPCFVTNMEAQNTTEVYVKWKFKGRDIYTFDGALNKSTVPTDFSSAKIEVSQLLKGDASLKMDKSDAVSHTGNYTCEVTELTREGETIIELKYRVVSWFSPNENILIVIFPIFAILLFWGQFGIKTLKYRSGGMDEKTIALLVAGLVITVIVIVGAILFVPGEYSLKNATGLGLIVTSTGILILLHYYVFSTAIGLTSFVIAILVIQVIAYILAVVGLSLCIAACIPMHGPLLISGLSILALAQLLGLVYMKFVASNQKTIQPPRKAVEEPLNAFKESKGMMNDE
Nucleoprotein (Lymphocytic choriomeningitis virus (strain Armstrong)), sequence (P09992 whole entry, looked up): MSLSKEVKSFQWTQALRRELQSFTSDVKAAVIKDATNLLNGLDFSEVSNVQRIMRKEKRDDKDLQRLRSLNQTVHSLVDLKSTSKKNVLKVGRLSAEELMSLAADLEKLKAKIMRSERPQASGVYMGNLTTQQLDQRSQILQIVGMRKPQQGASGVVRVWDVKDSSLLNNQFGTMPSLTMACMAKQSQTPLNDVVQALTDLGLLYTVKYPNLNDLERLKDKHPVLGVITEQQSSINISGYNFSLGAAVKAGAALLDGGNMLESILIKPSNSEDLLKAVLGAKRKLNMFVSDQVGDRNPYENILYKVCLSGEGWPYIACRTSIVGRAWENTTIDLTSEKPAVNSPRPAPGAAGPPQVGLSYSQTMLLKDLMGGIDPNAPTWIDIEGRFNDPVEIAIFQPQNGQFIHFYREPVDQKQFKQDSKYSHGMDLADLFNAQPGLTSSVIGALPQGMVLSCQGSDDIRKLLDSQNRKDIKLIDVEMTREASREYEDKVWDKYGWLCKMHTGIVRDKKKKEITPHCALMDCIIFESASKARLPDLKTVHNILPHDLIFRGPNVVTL

SMILES: CC(=O)NC[C@H]1CN(c2ccc(N3CCOCC3)c(F)c2)C(=O)O1
- Potency [1]: inactive
- Potency [2]: inactive
- Potency [3]: inactive

SMILES: NS(=O)(=O)c1cc2c(cc1C(F)(F)F)NC(Cc1ccccc1)NS2(=O)=O (stereo not drawn)
- Potency [1]: inactive
- Potency [2]: inactive
- Potency [3]: inactive
- Potency [4]: inactive

SMILES: COCCCOc1ccnc(CS(=O)c2nc3ccccc3[nH]2)c1C (stereo not drawn)
- Potency [1]: inactive
- Potency [2]: inactive

SMILES: NCCc1ccc(O)cc1
- outcome [5]: inactive
- outcome [6]: inactive
- Potency [1]: inactive
- Potency [2]: inactive
- Potency [3]: inactive
- Potency [4]: inactive
- Potency [7]: inactive
- Potency [8]: inactive
- Potency [9]: inactive
- Potency [10]: inactive
- Potency [11]: inactive
- Potency [12]: inactive
- Potency [13]: inactive
- Potency [14]: inactive
- Potency [15]: inactive
- Potency [16]: inactive
- Potency [17]: inactive
- Potency [18]: inactive
- Potency [19]: inactive

SMILES: Cc1ncsc1CCCl
- outcome [5]: inactive
- outcome [6]: inactive
- Potency [1]: inactive
- Potency [2]: inactive
- Potency [3]: inactive
- Potency [4]: inactive
- Potency [7]: inactive
- Potency [8]: inactive
- Potency [20]: inactive
- Potency [9]: inactive
- Potency [10]: inactive
- Potency [11]: inactive
- Potency [12]: inactive
- Potency [13]: inactive
- Potency [14]: inactive
- Potency [15]: inactive
- Potency [16]: inactive
- Potency [17]: inactive
- Potency [18]: inactive
- Potency [19]: inactive

SMILES: Cc1cc(NS(=O)(=O)c2ccc(N)cc2)no1
- Potency [1]: inactive
- Potency [2]: inactive
- Potency [3]: inactive
- Potency [4]: inactive

SMILES: CO[C@H]1C[C@@H]2CC[C@@H](C)[C@@](O)(O2)C(=O)C(=O)N2CCCC[C@@H]2C(=O)O[C@H]([C@@H](C)C[C@@H]2CC[C@H](O)[C@H](OC)C2)CC(=O)[C@H](C)C=C(C)[C@@H](O)[C@@H](OC)C(=O)[C@H](C)C[C@H](C)C=CC=CC=C1C
- Potency [1]: inactive
- Potency [2]: 0.0027 µM (active)
- Potency [3]: 0.0122 µM (active)

SMILES: CC(C(=O)O)c1ccc2c(c1)CC(=O)c1ccccc1S2 (stereo not drawn)
- Potency [1]: inactive
- Potency [2]: inactive

SMILES: Nc1ccc(S(=O)(=O)c2ccc(N)cc2)cc1
- Potency [1]: inactive
- Potency [2]: inactive
- Potency [3]: inactive
- Potency [4]: inactive

SMILES: CCCCCN(C)CCC(O)(P(=O)(O)O)P(=O)(O)O
- outcome [5]: inactive
- Potency [1]: inactive
- Potency [2]: inactive
- Potency [3]: inactive
- Potency [4]: inactive

SMILES: CO[C@@]1(NC(=O)CSC[C@@H](N)C(=O)O)C(=O)N2C(C(=O)O)=C(CSc3nnnn3C)CS[C@@H]21
- Potency [1]: inactive
- Potency [2]: inactive
- Potency [3]: inactive
- Potency [4]: inactive

SMILES: S=c1nc[nH]c2nc[nH]c12
- Potency [1]: inactive
- Potency [2]: 6.11 µM (active)

SMILES: O=c1[nH]oc2c1CCNC2
- outcome [5]: inactive
- outcome [6]: inactive
- Potency [1]: inactive
- Potency [2]: inactive
- Potency [3]: inactive
- Potency [4]: inactive
- Potency [7]: inactive
- Potency [8]: inactive
- Potency [20]: inactive
- Potency [9]: inactive
- Potency [10]: inactive
- Potency [11]: inactive
- Potency [12]: inactive
- Potency [13]: inactive
- Potency [14]: inactive
- Potency [15]: inactive
- Potency [16]: inactive
- Potency [17]: inactive
- Potency [18]: inactive
- Potency [19]: inactive

SMILES: Cc1ncc([N+](=O)[O-])n1CC(C)O (stereo not drawn)
- Potency [1]: inactive
- Potency [2]: inactive
- Potency [3]: inactive

SMILES: O=C(CCCN1CCC2(CC1)C(=O)NCN2c1ccccc1)c1ccc(F)cc1
- outcome [6]: inactive
- Potency [1]: inactive
- Potency [2]: inactive
- Potency [3]: inactive
- Potency [4]: inactive
- Potency [7]: inactive
- Potency [8]: inactive
- Potency [9]: inactive
- Potency [10]: inactive
- Potency [12]: inactive
- Potency [13]: inactive
- Potency [15]: inactive
- Potency [16]: inactive
- Potency [17]: inactive
- Potency [19]: inactive

SMILES: O=C(O)CCCc1ccc(N(CCCl)CCCl)cc1
- outcome [6]: inactive
- Potency [1]: inactive
- Potency [2]: inactive
- Potency [3]: inactive
- Potency [4]: inactive
- Potency [7]: inactive
- Potency [8]: inactive
- Potency [9]: inactive
- Potency [10]: 20.9 µM (active)
- Potency [12]: 11.9 µM (active) and 1.05 µM (active)
- Potency [13]: inactive
- Potency [14]: inactive
- Potency [15]: inactive
- Potency [16]: inactive
- Potency [17]: 9.44 µM (active)
- Potency [18]: inactive
- Potency [19]: inactive

SMILES: Nc1nc(Cl)nc2c1ncn2[C@@H]1O[C@H](CO)[C@@H](O)[C@@H]1F
- Potency [1]: inactive

SMILES: NC(=O)c1cnccn1
- Potency [1]: inactive
- Potency [2]: inactive
- Potency [3]: inactive

SMILES: CCOc1ccc2nc3cc(N)ccc3c(N)c2c1
- Potency [1]: inactive

SMILES: COc1ccc2c(c1OC)C(=O)O[C@H]2[C@@H]1c2cc3c(cc2CCN1C)OCO3
- outcome [5]: inactive
- outcome [6]: inactive
- Potency [1]: inactive
- Potency [2]: inactive
- Potency [3]: inactive
- Potency [4]: inactive
- Potency [7]: inactive
- Potency [8]: inactive
- Potency [20]: inactive
- Potency [9]: inactive
- Potency [10]: inactive
- Potency [11]: inactive
- Potency [12]: inactive
- Potency [13]: inactive
- Potency [14]: inactive
- Potency [15]: inactive
- Potency [16]: inactive
- Potency [17]: inactive
- Potency [18]: inactive
- Potency [19]: inactive

SMILES: CCC1(c2ccc(N)cc2)CCC(=O)NC1=O (stereo not drawn)
- outcome [5]: inactive
- outcome [6]: inactive
- Potency [1]: inactive
- Potency [2]: inactive
- Potency [3]: inactive
- Potency [4]: inactive
- Potency [7]: inactive
- Potency [8]: inactive
- Potency [20]: inactive
- Potency [9]: inactive
- Potency [10]: inactive
- Potency [11]: inactive
- Potency [12]: inactive
- Potency [13]: inactive
- Potency [14]: inactive
- Potency [15]: inactive
- Potency [16]: inactive
- Potency [17]: inactive
- Potency [18]: inactive
- Potency [19]: inactive

SMILES: CC(C)(C)C1CCC(CC2=C(O)c3ccccc3C(=O)C2=O)CC1 (stereo not drawn)
- Potency [1]: inactive
- Potency [2]: inactive
- Potency [3]: inactive

SMILES: Nc1nc2[nH]cc(CCc3ccc(C(=O)N[C@@H](CCC(=O)O)C(=O)O)cc3)c2c(=O)[nH]1
- Potency [1]: inactive
- Potency [2]: inactive

SMILES: CCCCC/C=C\C/C=C\C/C=C\C/C=C\CCCC(=O)NCC(=O)O
- outcome [6]: inactive
- Potency [1]: inactive
- Potency [2]: inactive
- Potency [3]: inactive
- Potency [4]: inactive
- Potency [7]: inactive
- Potency [8]: inactive
- Potency [20]: inactive
- Potency [9]: inactive
- Potency [11]: inactive
- Potency [13]: inactive
- Potency [15]: inactive
- Potency [16]: inactive
- Potency [17]: inactive
- Potency [18]: inactive
- Potency [19]: inactive
